# Test results taken from PubChem BioAssay (NCATS).
# Values without a mark were called inactive. Inconclusive results are not listed. Entries that show only a call come without a potency. Calls of active or inactive are those of the source. Unless noted, the call rests on the fitted dose curve; in most records, active means well fitted curve in the direction sought with a large enough effect; inconclusive means small, poorly fitted or top-dose-only effect, or another doubt; inactive means no such curve, though single readings can be large; an effect the other way counts as inactive or inconclusive.
# How the values were obtained:
# [1] = target: Cytochrome P450 2D6 (Homo sapiens) (UniProt P10635); test: Cytochrome P450 family 2 subfamily D member 6 (CYP2D6) small molecule antagonists: luciferase biochemical (cell-free) qHTS assay (AID 1645840; active means well fitted curve in the direction sought with a large enough effect in the repeat runs; an effect the other way counts as inactive or inconclusive; further: nearly all actives have a fitted effect of over 55% in size; further: potency means the concentration at half of the fitted maximal effect)
# Cytochrome P450 2D6 (Homo sapiens), sequence (P10635 whole entry, looked up): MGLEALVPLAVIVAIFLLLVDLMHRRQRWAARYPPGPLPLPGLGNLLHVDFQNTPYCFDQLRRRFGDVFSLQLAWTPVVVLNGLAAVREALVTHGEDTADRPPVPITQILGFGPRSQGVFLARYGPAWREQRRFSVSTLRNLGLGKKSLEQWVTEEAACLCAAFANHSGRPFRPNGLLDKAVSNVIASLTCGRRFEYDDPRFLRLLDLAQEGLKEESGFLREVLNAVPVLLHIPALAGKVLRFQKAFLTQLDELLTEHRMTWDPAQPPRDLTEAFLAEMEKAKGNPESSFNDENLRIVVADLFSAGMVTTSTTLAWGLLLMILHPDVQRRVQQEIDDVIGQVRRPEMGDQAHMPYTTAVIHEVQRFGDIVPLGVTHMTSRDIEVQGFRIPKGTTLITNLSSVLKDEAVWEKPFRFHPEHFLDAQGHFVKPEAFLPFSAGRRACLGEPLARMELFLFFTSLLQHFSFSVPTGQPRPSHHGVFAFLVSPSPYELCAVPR
# Outline: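 P450-Glo luminescent screen: recombinant CYP2D6 enzyme–proluciferin substrate mix preincubated with compound 10 min at room temperature, then NADPH regeneration added for 1 h at room temperature. Detection reagent added for 20 min; luciferin light read as relative luminescence units.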
# [2] = target: Cytochrome P450 2C9 (Homo sapiens) (UniProt P11712); test: Cytochrome P450 family 2 subfamily C member 9 (CYP2C9) small molecule antagonists: luciferase biochemical (cell-free) qHTS assay (AID 1645842; active means well fitted curve in the direction sought with a large enough effect in the repeat runs; an effect the other way counts as inactive or inconclusive; further: nearly all actives have a fitted effect of over 55% in size; further: potency means the concentration at half of the fitted maximal effect)
# Cytochrome P450 2C9 (Homo sapiens), sequence (P11712 whole entry, looked up): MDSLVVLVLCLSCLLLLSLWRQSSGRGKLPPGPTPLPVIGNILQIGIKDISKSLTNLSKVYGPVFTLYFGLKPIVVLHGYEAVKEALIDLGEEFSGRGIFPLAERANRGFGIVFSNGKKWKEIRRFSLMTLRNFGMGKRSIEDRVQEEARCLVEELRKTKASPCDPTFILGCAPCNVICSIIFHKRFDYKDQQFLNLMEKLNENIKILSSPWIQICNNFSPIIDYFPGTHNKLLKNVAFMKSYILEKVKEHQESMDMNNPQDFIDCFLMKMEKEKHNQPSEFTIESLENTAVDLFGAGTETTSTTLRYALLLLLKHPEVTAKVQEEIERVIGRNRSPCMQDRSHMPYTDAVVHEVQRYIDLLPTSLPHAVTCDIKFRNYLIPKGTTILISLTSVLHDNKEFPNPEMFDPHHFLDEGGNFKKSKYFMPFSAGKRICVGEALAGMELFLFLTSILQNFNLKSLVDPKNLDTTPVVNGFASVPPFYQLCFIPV
# Outline: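 Luminescence, after 20 min with luciferin detection reagent, reflected CYP2C9 turnover during a 1 h NADPH-driven reaction at 37C. Enzyme-substrate mix contained 0.4% bovine serum albumin and was preincubated with compound 10 min at room temperature.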
# [3] = Stat Signaling Pathway (AID 446; active means well fitted curve in either direction with a large enough effect, not every such curve was filed as active;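 further: ME-180 cervical cancer cells given 40 pM IL-6 alongside compound; SIE-controlled beta-lactamase reporter measured as 460/530 nm FRET emission ratio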)
# Outline: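 IL-6/STAT signaling read in ME-180 cells via an SIE beta-lactamase reporter. Stimulus was 40 pM IL-6 (its AC50) for 5 hrs, so both activation and inhibition register.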
# [4] = target: Glucocorticoid receptor (Homo sapiens) (UniProt P04150); test: GR-GFP Redistribution (AID 450;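 active means compounds whose dose series gives a full or clear partial fitted curve of increased nuclear translocation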; further: potency means the concentration at half of the fitted maximal effect); conditions: U2OS GR-GFP nuclear translocation, laser cytometry, 2 h
# [5] = target: Luciferin 4-monooxygenase (Photinus pyralis) (UniProt P08659); test: Biochemical firefly luciferase enzyme assay for NPC (AID 624030);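 further: purified P. pyralis luciferase at 10 nM with luciferin and ATP substrate; series mostly up to about 59 µM; nearly all actives have a fitted effect of over 70% in size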
# Outline: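 Purified P. pyralis luciferase at 10 nM in 50 mM Tris Acetate (final), luminescence read within 5 minutes of enzyme addition to compounds. Activity normalised to PTC124 versus DMSO; concentration-response curves classed by r2, magnitude and activity.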
# [6] = target: Glutathione peroxidase 1 (Homo sapiens) (UniProt P07203); test: Primary qHTS Assay for Inhibitors of Recombinant Selenoprotein Glutathione Peroxidase 1 (GPX1) (AID 1845191); further: nearly all actives have a fitted effect of over 65% in size
# Glutathione peroxidase 1 (Homo sapiens), sequence (P07203 whole entry, looked up): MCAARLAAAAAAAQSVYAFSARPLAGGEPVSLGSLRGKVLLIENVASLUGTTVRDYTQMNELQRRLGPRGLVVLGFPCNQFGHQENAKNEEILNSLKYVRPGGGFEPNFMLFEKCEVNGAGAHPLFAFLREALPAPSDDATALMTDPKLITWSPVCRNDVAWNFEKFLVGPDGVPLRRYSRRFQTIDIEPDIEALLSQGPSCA
# Outline: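 GR-coupled assay: compounds preincubated 30 min at room temperature with GPX1, then reaction started with CHP; final 10 nM GPX1, 1 mM GSH, 0.5 mM CHP, 0.5 mM NADPH, 100 nM GR, 0.01% BSA, pH 7.5 Tris buffer. NADPH fluorescence (340/450 nm) read at 0 and 15 min.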
# [7] = target: Phospholipid hydroperoxide glutathione peroxidase GPX4 (Homo sapiens) (UniProt P36969); test: Primary qHTS Assay for Inhibitors of Recombinant Selenoprotein Glutathione Peroxidase 4 (GPX4) (AID 1845192); further: nearly all actives have a fitted effect of over 65% in size
# Phospholipid hydroperoxide glutathione peroxidase GPX4 (Homo sapiens), sequence (P36969 whole entry, looked up): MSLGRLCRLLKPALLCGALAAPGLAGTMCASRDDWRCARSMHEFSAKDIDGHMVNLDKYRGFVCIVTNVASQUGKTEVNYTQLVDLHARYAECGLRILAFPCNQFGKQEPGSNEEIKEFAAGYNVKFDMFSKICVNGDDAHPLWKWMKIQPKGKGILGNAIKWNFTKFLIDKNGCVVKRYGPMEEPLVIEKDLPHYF
# Outline: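 GR-coupled assay: recombinant GPX4 preincubated 30 min with compound at room temperature; final 200 nM GPX4, 1 mM GSH, 0.5 mM cumene hydroperoxide, 0.5 mM NADPH, 100 nM GR, 0.01% BSA, pH 7.5 Tris. NADPH fluorescence (340/450 nm) read at 0 and 15 min.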
# [8] = HepG2 viability counterscreen (readout 2: ATP content) against the NCATS DSHEA and TCM libraries (AID 1794840)
# Outline: (§1)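 Same wells read twice: first fluorescence from cleaved GF-AFC substrate (25 uM final, 30 min, 37C) for live-cell protease, then CellTiter-Glo luminescence after 30 min at room temperature for ATP. HepG2 cells were exposed ~24 h to substances.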
# [9] = HepG2 viability counterscreen (readout 1: protease activity) against the NCATS DSHEA and TCM libraries (AID 1794841);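 further: cells exposed to compounds for about 24 h before the protease read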
# Outline: as §1
# [10] = target: Cytochrome P450 3A4 (Homo sapiens) (UniProt P08684); test: qHTS for inhibitors of CYP3A4 against the NCATS DSHEA and TCM libraries (AID 1919971);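 further: inhibition lowers luminescence from luciferin made by CYP3A4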
# Cytochrome P450 3A4 (Homo sapiens), sequence (P08684 whole entry, looked up): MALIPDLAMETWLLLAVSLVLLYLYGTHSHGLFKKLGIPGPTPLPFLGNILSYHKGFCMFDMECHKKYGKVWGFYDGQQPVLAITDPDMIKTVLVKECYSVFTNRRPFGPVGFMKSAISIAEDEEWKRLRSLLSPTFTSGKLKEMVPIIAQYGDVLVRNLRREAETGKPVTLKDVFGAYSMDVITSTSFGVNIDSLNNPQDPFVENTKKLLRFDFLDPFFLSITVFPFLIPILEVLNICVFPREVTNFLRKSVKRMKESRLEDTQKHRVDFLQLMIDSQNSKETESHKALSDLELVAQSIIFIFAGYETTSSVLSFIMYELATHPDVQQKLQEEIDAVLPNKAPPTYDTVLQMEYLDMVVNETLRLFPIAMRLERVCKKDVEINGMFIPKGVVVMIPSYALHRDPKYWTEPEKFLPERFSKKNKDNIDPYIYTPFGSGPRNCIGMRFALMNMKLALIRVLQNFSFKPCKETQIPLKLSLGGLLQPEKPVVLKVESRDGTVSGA
# Outline: (§2)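 Luminescent P450-Glo readout. Enzyme plus pro-luciferin substrate in manufacturer buffer (typically 100 mM KPO4); 15 min RT preincubation; 1x NADPH regenerating system, 30-45 min RT in the dark; detection reagent 30 min.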
# [11] = target: Cytochrome P450 2D6 (Homo sapiens) (UniProt P10635); test: qHTS for inhibitors of CYP2D6 against the NCATS DSHEA and TCM libraries (AID 1919972)
# Outline: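 Steps: enzyme plus luciferin substrate dispensed; test substances pinned; 15 min RT; 1x NADPH regenerating solution added, 30–45 min RT protected from light; detection reagent, 30 min RT; luminescence measured. Minus-enzyme wells as background.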
# [12] = target: Cytochrome P450 2C9 (Homo sapiens) (UniProt P11712); test: qHTS for inhibitors of CYP2C9 against the NCATS DSHEA and TCM libraries (AID 1919973);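 further: luminogenic pro-luciferin CYP2C9 substrate turned into luciferin with NADPH regeneration; series mostly up to about 34 µM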
# Outline: as §2
# [13] = target: Cytochrome P450 2C19 (Homo sapiens) (UniProt P33261); test: qHTS for inhibitors of CYP2C19 against the NCATS DSHEA and TCM libraries (AID 1919974);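 further: luminescence from luciferin released by CYP2C19 oxidation of a pro-luciferin substrate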
# Cytochrome P450 2C19 (Homo sapiens), sequence (P33261 whole entry, looked up): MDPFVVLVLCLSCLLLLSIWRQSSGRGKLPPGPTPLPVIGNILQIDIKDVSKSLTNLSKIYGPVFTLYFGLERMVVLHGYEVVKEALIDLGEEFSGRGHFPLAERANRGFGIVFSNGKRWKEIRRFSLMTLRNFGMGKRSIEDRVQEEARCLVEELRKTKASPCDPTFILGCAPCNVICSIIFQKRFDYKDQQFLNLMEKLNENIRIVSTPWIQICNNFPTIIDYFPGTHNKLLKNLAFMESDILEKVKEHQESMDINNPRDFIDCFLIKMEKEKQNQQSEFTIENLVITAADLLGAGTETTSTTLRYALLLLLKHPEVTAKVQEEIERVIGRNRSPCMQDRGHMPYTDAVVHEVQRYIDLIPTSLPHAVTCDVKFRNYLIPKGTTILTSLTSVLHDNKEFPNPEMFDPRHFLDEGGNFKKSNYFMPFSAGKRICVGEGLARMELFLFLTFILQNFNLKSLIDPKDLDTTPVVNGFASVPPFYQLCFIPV
# Outline: as §2
# [14] = KB-3-1 P-gp reporter qHTS against the NCATS DSHEA and TCM libraries (AID 1919975)
# Outline: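 KB-3-1 parental line, 1536-well qHTS: cells seeded, ~4 h attachment, pintool compound addition, ~72 h at 37C, then CellTiter-Glo, 30 min RT, luminescence. Concentration-response format.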
# [15] = target: Cytochrome P450 1A2 (Homo sapiens) (UniProt P05177); test: qHTS for inhibitors of CYPIA2 against the NCATS DSHEA and TCM libraries (AID 1919976);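 further: light from luciferin formed by CYP1A2 from a pro-luciferin substrate; series mostly up to about 37 µM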
# Outline: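 Human CYP1A2 with its pro-luciferin substrate in supplier buffer (typically 100 mM KPO4) was pre-incubated with compounds 15 min at RT. Reaction was started with 1x NADPH regeneration solution and run 30-45 min at RT in the dark, then luminescence was read after P450-Glo detection reagent (30 min RT).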
# [16] = qHTS Counterscreen for compound interference against the NCATS DSHEA and TCM libraries (AID 1919978); conditions: firefly luciferase detection reagent interference, luminescence;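 further: compounds preincubated with 1 µM D-luciferin or buffer before detection reagent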
# Outline: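 Compounds, titrated from 19.5 nM to 39.8 uM final, were pinned onto 1 uM D-luciferin or plain 100 mM potassium phosphate. After 15 min at room temperature, luciferin detection reagent was added for 30 min before the luminescence read.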
# [17] = Dual reporter qHTS for agonist of Pregnane X Receptor (hPXR) against the NCATS DSHEA and TCM libraries: Fluorescence readout (AID 1920058)
# Outline: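 hPXR-Luc HepG2 cells (2000/well) in phenol red-free medium with charcoal-stripped FBS attached for 5 h, then were exposed to compounds for about 24 h at 37 °C. Viability was read by CellTiter-Fluor fluorescence (Ex/Em 405/540 nm) after 1 h.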
# [18] = target: Nuclear receptor subfamily 1 group I member 2 (Homo sapiens) (UniProt O75469); test: Dual reporter qHTS for agonist of Pregnane X Receptor (hPXR) against the NCATS DSHEA and TCM libraries: Luminescence readout (AID 1920059)
# Nuclear receptor subfamily 1 group I member 2 (Homo sapiens), sequence (O75469 whole entry, looked up): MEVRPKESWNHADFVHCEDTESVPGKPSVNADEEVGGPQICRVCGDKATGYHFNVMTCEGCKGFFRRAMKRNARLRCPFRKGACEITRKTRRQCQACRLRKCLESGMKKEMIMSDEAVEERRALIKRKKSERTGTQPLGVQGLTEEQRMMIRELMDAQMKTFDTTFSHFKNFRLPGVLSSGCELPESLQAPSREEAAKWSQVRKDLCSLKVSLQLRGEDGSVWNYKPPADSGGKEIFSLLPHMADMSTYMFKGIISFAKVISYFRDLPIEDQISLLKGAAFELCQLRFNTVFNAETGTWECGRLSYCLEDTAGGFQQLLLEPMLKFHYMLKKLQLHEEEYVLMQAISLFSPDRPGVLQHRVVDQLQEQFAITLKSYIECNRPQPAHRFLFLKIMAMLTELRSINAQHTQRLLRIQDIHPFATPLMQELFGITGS
# Outline: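 hPXR-Luc HepG2 cells, 2000/well in 5% charcoal-stripped FBS medium, attached 5 h, then exposed 24 h at 37C to compounds. Viability by CellTiter-Fluor, then luciferase luminescence with ONE-Glo.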
# [19] = target: Nuclear receptor subfamily 1 group I member 2 (Homo sapiens) (UniProt O75469); test: Dual reporter qHTS for antagonist of Pregnane X Receptor (hPXR) against the NCATS DSHEA and TCM libraries: Luminescence Readout (AID 1920060)
# Outline: (§3)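 Rifampicin-stimulated (2 uM final) hPXR-luciferase HepG2 cells were treated for 24 h with DSNP/TCM substances. Viability came from CellTiter-Fluor fluorescence, reporter activity from ONE-Glo luminescence.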
# [20] = Dual reporter qHTS for antagonist of Pregnane X Receptor (hPXR) against the NCATS DSHEA and TCM libraries: Fluorescence Readout (AID 1920061)
# Outline: as §3
# [21] = target: Rap guanine nucleotide exchange factor 3 (Homo sapiens) (UniProt O95398); test: Confirmatory qHTS for antagonist of cAMP-regulated guanine nucleotide exchange factor 3 (EPAC1) (AID 1645880); further: nearly all actives have a fitted effect of over 55% in size; further: potency means the concentration at half of the fitted maximal effect
# Rap guanine nucleotide exchange factor 3 (Homo sapiens), sequence (O95398 whole entry, looked up): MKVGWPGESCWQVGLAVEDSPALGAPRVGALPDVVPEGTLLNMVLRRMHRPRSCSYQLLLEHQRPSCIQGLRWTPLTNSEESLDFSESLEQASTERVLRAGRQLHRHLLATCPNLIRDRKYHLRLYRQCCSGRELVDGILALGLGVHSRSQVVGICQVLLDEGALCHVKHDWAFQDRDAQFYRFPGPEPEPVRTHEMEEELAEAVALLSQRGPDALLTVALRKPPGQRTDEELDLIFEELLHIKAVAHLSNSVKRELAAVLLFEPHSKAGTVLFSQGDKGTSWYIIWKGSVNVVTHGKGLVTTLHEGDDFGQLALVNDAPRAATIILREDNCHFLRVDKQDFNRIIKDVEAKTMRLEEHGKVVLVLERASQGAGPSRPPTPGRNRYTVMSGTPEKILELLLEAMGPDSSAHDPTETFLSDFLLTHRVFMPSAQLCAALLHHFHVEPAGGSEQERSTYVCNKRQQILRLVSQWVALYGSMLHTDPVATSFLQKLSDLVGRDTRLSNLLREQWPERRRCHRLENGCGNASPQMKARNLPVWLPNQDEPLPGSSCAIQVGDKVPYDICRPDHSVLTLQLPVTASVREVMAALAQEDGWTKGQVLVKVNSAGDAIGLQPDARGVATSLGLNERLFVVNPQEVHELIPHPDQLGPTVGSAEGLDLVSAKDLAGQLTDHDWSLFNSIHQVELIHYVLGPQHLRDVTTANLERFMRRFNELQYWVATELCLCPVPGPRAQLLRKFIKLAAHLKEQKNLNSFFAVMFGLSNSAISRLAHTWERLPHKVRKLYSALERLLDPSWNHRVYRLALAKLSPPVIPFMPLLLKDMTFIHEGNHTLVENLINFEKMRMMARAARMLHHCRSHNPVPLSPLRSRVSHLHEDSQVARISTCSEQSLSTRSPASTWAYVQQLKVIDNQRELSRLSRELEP
# Outline: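 Nucleotide exchange uses 100 nM EPAC1, 250 nM RAP1B-BODIPY-GDP and 50 uM GDP, with compounds in a concentration-titration series. After 5 min at room temperature, fluorescence (480 nm ex/540 nm em) is read every 5 min for 30 min. Data are normalized to control ATA and DMSO.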
# [22] = target: Rap guanine nucleotide exchange factor 3 (Homo sapiens) (UniProt O95398); test: Confirmatory qHTS for agonist of cAMP-regulated guanine nucleotide exchange factor 3 (EPAC1) (AID 1645881); further: nearly all actives have a fitted effect of over 75% in size; further: potency means the concentration at half of the fitted maximal effect
# [23] = target: Rap guanine nucleotide exchange factor 4 (Homo sapiens) (UniProt Q8WZA2); test: Confirmatory qHTS for antagonist of cAMP-regulated guanine nucleotide exchange factor 4 (EPAC2) (AID 1645885); further: nearly all actives have a fitted effect of over 25% in size; further: potency means the concentration at half of the fitted maximal effect
# Rap guanine nucleotide exchange factor 4 (Homo sapiens), sequence (Q8WZA2 whole entry, looked up): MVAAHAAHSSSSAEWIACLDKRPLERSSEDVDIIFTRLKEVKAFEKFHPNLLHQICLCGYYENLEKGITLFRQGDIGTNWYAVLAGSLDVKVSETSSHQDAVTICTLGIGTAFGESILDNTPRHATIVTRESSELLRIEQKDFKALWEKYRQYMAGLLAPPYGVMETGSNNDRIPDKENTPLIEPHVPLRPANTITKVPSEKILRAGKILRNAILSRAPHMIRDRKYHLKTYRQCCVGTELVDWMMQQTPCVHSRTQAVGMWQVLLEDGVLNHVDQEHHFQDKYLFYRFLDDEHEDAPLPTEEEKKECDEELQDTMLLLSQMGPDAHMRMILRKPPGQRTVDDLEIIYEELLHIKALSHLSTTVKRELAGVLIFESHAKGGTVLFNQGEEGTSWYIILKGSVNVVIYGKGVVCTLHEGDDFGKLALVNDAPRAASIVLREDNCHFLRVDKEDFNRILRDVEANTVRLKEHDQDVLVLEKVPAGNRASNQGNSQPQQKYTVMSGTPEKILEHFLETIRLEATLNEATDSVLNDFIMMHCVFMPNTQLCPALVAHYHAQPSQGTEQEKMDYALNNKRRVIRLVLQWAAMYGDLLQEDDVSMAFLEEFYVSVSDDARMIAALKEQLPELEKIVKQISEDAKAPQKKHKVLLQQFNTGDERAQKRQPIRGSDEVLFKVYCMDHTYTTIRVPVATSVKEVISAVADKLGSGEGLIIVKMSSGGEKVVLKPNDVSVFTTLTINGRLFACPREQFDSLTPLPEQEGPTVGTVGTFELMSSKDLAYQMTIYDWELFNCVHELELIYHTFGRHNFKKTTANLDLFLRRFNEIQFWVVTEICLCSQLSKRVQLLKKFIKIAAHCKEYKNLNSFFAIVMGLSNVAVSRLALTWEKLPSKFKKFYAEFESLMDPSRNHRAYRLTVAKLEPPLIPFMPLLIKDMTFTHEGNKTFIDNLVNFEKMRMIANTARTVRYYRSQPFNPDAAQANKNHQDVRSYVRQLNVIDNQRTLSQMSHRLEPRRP
# [24] = target: Rap guanine nucleotide exchange factor 3 (Homo sapiens) (UniProt O95398); test: Counterscreen qHTS for antagonist of cAMP-regulated guanine nucleotide exchange factor 3 (EPAC1) (AID 1645888);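 further: fluorescence loss as bound BODIPY-GDP is released from Rap1B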
# Outline: (§4)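 Rap1B–BODIPY-GDP (250 nM) with 50 uM GDP; compounds pin-transferred to 9.74 nM–152 uM final (activator) or from 7.32 nM upwards (inhibitor). Fluorescence Ex/Em 480/540 nm read at 5 and 30 min, then after adding cAMP or buffer, at room temperature.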
# [25] = target: N-terminal Xaa-Pro-Lys N-methyltransferase 1 (Homo sapiens) (UniProt Q9BV86); test: Confirmatory qHTS for Inhibitors of N-terminal methyltransferase 1 (NTMT1): MTaseGlo Assay (AID 1645874); further: potency means the concentration at half of the fitted maximal effect; nearly all actives have a fitted effect of over 65% in size
# N-terminal Xaa-Pro-Lys N-methyltransferase 1 (Homo sapiens), sequence (Q9BV86 whole entry, looked up): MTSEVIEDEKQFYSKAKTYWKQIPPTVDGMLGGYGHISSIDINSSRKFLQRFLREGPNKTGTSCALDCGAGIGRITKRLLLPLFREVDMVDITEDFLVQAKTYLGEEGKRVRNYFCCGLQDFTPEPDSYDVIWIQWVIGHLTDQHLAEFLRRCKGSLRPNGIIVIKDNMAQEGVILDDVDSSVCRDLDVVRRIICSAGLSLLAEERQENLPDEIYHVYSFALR
# Outline: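 Compounds are incubated with 125 nM NTMT1 and 100 uM SAM for 15 min before the SPKRIA peptide (1 uM) starts a 30 min room-temperature methylation. SAH is measured by coupled luciferase luminescence and curves fitted to a Hill equation.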
# [26] = target: Rap guanine nucleotide exchange factor 4 (Homo sapiens) (UniProt Q8WZA2); test: Confirmatory qHTS for agonist of cAMP-regulated guanine nucleotide exchange factor 4 (EPAC2) (AID 1645884);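 further: nucleotide exchange releases bodipy-GDP from Rap1 and this lowers its fluorescence; nearly all actives have a fitted effect of over 65% in size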
# [27] = target: Rap guanine nucleotide exchange factor 3 (Homo sapiens) (UniProt O95398); test: Counterscreen qHTS for agonist of cAMP-regulated guanine nucleotide exchange factor 3 (EPAC1) (AID 1645889); further: potency means the concentration at half of the fitted maximal effect; nearly all actives have a fitted effect of over 40% in size
# Outline: as §4
# [28] = Viability counterscreen for antagonist of constitutive androstane receptor (CAR) against the NCATS DSHEA and TCM libraries (AID 1794837);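 further: compound exposure lasted 24 h before viability reading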
# Outline: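 Cells: HepG2 line carrying CYP2B6 reporter and hCAR, seeded and attached 5 h. Then pin-transferred test substances plus agonist CITCO at 48 uM final; 24 h incubation; fluorogenic viability reagent, 1 h.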
# [29] = Viability counterscreen for agonist of constitutive androstane receptor (CAR) against the NCATS DSHEA and TCM libraries (AID 1794838);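 further: HepG2 cells with CYP2B6 reporter and hCAR plus 0.75 µM PK11195 antagonist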
# Outline: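 Cell health was measured as CellTiter-Fluor signal in HepG2-CYP2B6-hCAR cells treated for 24 h with substances alongside the hCAR antagonist PK11195 (0.75 uM final).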
# [30] = target: Nuclear receptor subfamily 1 group I member 3 (Homo sapiens) (UniProt Q14994); test: Primary qHTS for agonist of constitutive androstane receptor (CAR) against the NCATS DSHEA and TCM libraries (AID 1794839);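 further: HepG2 cells expressing human CAR with a CYP2B6 reporter plus PK11195 antagonist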
# Outline: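 qHTS, agonist mode: HepG2-CYP2B6-hCAR, 2,500 cells/well, 5 h attach; cpds + PK11195 0.75 µM final; 24 h, 37 °C, 5% CO2. Readouts: CellTiter-Fluor (405/540 nm), then ONE-Glo luminescence.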
compound,measurement,setting,value
COc1ccc(-n2nc3c(N4CCCC(C(=O)NCc5ccc(C)cc5)C4)nnc(C)c3c2C)cc1 (centres undefined),Potency,[1],3.79 µM (active)
same,Potency,[2],inactive
CCOC(=O)c1ccc(NC(=O)c2cc(=O)c3ccc(C)c(C)c3o2)cc1,Potency,[1],inactive
same,Potency,[2],inactive
C[C@@H]1C[C@H]2[C@@H]3C[C@H](F)C4=CC(=O)C=C[C@]4(C)[C@@]3(F)[C@@H](O)C[C@]2(C)[C@@]1(O)C(=O)COC(=O)C(C)(C)C,outcome,[3],inactive
same,Potency,[4],0.00124 µM (active)
same,Potency,[5],inactive
same,Potency,[1],inactive
same,Potency,[2],9.52 µM (active)
same,Potency,[6],inactive
same,Potency,[7],inactive
COCCn1c(SCC(=O)Nc2ccc(F)c(Cl)c2)nc2c(oc3ccccc32)c1=O,Potency,[1],2.39 µM (active)
same,Potency,[2],0.952 µM (active)
Cc1ccc(NC(=O)Cn2c(=O)n(CCC(=O)NCc3ccc4c(c3)OCO4)c(=O)c3sccc32)c(C)c1,Potency,[1],1.69 µM (active)
same,Potency,[2],2.13 µM (active)
OCC=Cc1ccccc1,Potency,[1],inactive
same,Potency,[2],19 µM (active)
same,outcome,[8],inactive
same,outcome,[9],inactive
same,Potency,[7],inactive
same,outcome,[10],inactive
same,outcome,[11],inactive
same,outcome,[12],inactive
same,outcome,[13],inactive
same,outcome,[14],inactive
same,outcome,[15],inactive
same,max response,[16],2.25%
same,outcome,[17],inactive
same,outcome,[18],inactive
same,outcome,[19],inactive
same,outcome,[20],inactive
CCCCCCCCC=CCCCCCCCC(=O)NCCOC(=O)CC(C(=O)O)S(=O)(=O)O (centres undefined),Potency,[1],13.5 µM (active)
same,Potency,[2],8.49 µM (active)
same,Potency,[6],inactive
same,Potency,[7],inactive
Cc1ccc(Cn2c(Cc3ccccc3)nc3ccccc32)cc1,Potency,[1],10.7 µM (active)
same,Potency,[2],13.5 µM (active)
same,Potency,[21],inactive
same,Potency,[22],inactive
same,Potency,[23],inactive
same,Potency,[24],inactive
O=C(Nc1cccc(Cl)c1)c1c(NC(=O)C(F)(F)F)sc2c1CCCC2,Potency,[1],4.46 µM (active)
same,Potency,[2],0.354 µM (active)
same,Potency,[25],5.4 µM (active)
same,Potency,[21],37.9 µM (active)
same,Potency,[22],inactive
same,Potency,[26],inactive
same,Potency,[23],inactive
same,Potency,[24],inactive
CCOC(=O)c1c(NC(=O)c2ccc(S(=O)(=O)N(C)C3CCCCC3)cc2)sc2c1CCN(C(C)C)C2,Potency,[1],9.52 µM (active)
same,Potency,[2],5.35 µM (active)
same,Potency,[21],inactive
same,Potency,[22],89.1 µM (active)
same,Potency,[26],inactive
same,Potency,[23],4.26 µM (active)
same,Potency,[27],20 µM (active)
C=C(C)[C@H]1CC=C(C)CC1,Potency,[1],inactive
same,Potency,[2],inactive
same,outcome,[28],inactive
same,outcome,[29],inactive
same,outcome,[30],inactive
same,outcome,[8],inactive
same,outcome,[9],inactive
same,outcome,[10],inactive
same,outcome,[11],inactive
same,outcome,[12],inactive
same,outcome,[13],inactive
same,outcome,[14],inactive
same,outcome,[15],inactive
same,max response,[16],-0.263%
same,outcome,[17],inactive
same,outcome,[18],inactive
same,outcome,[19],inactive
same,outcome,[20],inactive
